# Test system: ACVR1
# Details: concentration: 1 μM, replicates: in singlicate; n = 1
# 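Also: KINOMEscan kinase panel screen.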
row,Structure (SMILES),%Inh
1,Cl.c1ccc(-c2ccc3c(Nc4ccc5[nH]ccc5c4)ccnc3c2)nc1 [GW440138],55%
2,Nc1n[nH]c2cnc(-c3ccccc3)cc12 [SB-642124],41%
3,CN(C)Cc1ccc(-c2ccc3c(Nc4ccc(Oc5ccccn5)cc4)ccnc3c2)o1 [GW567148],0%
4,CC(C)(C)c1ccc2nccc(Nc3cccc(O)c3)c2c1 [GW856795],8%
5,O=c1[nH]cc(-c2ccc(N3CCOCC3)cc2)c2sc(-c3cn[nH]c3)cc12 [GSK2276055],0%
6,O=C(Nc1n[nH]c2cc(-c3ccoc3)ccc12)C1CC1 [SB-738481],30%
7,CC(=O)N1CCN(c2ccc(Nc3nccc(-c4sc(C(C)C)nc4-c4cccc(NS(=O)(=O)c5cccc(Cl)c5)c4)n3)cn2)CC1 [GSK1660437],61%
8,COc1cc2c(cc1OCCN1CCNCC1)ncc1c3ccc(C#N)cc3[nH]c21,0%
9,CNC(=O)c1ccccc1Nc1nc(Nc2ccc(N3CCOCC3)cc2)ncc1Cl.Cl [GSK1576028],95%
10,Oc1cc(Nc2ccnc3cc(I)ccc23)ccc1F [GW552771],97.4%
11,COc1cccc(C2=C(Nc3ccc(Cl)c(C(=O)O)c3)C(=O)NC2=O)c1 [SB-390769],15%
12,O=C(Nc1cccc(-c2nn3ccccc3c2-c2ccnc(Nc3cccc(F)c3)n2)c1)c1c(F)ccc(F)c1Cl [GSK357952],1%
13,O=C(Nc1cccc(Oc2ccc3nc(NC(=O)C4CC4)cn3n2)c1)c1ccccc1C(F)(F)F,0%
14,CSc1cccc2c(-c3ccncn3)c(-c3ccc(F)cc3)nn12 [GW514786],0%
15,Cn1cc(-c2[nH]c3cc(NC(=O)[C@H](N)C4CCCCC4)cc4c3c2C=NNC4=O)cn1,58%
16,COc1ccc(CNC(=O)NC2CCN(c3ccnc(Nc4ccc(F)cc4)n3)CC2)cc1 [GSK1379788],0%
17,COc1cccc(NC(=O)NC2CCN(c3ccnc(Nc4cc(OC)c(OC)c(OC)c4)n3)C2)c1 (stereo not shown) [GSK1379763],0%
18,O=C(Nc1n[nH]c2nc(-c3ccc(O)cc3)ccc12)C1CC1 [SB-710363],74%
19,CN1CCN(CCCNc2nccc(-c3c(-c4ccc(F)cc4)nn4cc(C(F)(F)F)ccc34)n2)CC1 [GW621581],40%

row,Structure (SMILES),%Inh
1,c1ccc(-c2n[nH]cc2Nc2ccnc3ccccc23)nc1 [GW694077],30%
2,CCc1ccc(-c2ccc3c(c2)-c2c(cnn2C)S(=O)(=O)N3C)cc1,0%
3,NCCCC(NC(=O)c1cc(Br)c(-c2ccnc3[nH]ccc23)s1)c1ccccc1.O=C(O)C(F)(F)F.O=C(O)C(F)(F)F (stereo not shown) [GSK1287544],0%
4,Nc1ncc(-c2cccnc2)c2scc(-c3ccc4c(c3)CCN4C(=O)Cc3ccccc3)c12 [GSK683281],0%
5,Cl.c1ccc(-c2ccc3c(Nc4ccc5[nH]ncc5c4)ccnc3c2)nc1 [GW440137],71%
6,Cc1ccc(C)c(NC(=O)NC2CCN(c3ccnc(Nc4ccc(F)cc4)n3)C2)c1 (stereo not shown) [GSK1379720],14%
7,COc1cc(Nc2nccc(-c3c(-c4cccc(NC(=O)c5c(F)cccc5F)c4)nn4ccccc34)n2)cc(OC)c1OC [GSK323521],0%
8,Fc1ccc(-c2ncn(C3CCNCC3)c2-c2ccnc(Oc3ccc(-c4ccccc4)cc3)n2)cc1 [SB-245391],0%
9,COc1cc(Nc2ncc3c(C)nc(-c4cc5ccccc5[nH]4)n3n2)cc(OC)c1OC [GW869516],0%
10,Clc1ccc(-c2nn3ncccc3c2-c2ccnc(Nc3ccc4c(c3)OCCO4)n2)cc1 [GW829116],0%
11,c1ccc(-c2cnc3nccnn23)cc1 [AH20685],17%
12,O=C(Nc1ccccc1F)NC1CCN(c2ccnc(Nc3ccc(F)cc3)n2)CC1 [GSK1379800],6%
13,Cc1occc1-c1ncc(OC[C@@H](N)Cc2c[nH]c3ccccc23)cc1-c1ccc2[nH]nc(C)c2c1.O=C(O)C(F)(F)F [GSK682037],0%
14,C[C@@H]1CC[C@@H](C(=O)Nc2ccccc2)CN1c1cc(-c2ccc3c(N)n[nH]c3c2)nc(N)n1 [GSK2286062],0%
15,COc1cc(Nc2nccc(-c3c(-c4cccc(NC(=O)c5c(F)cccc5F)c4)nn4ncccc34)n2)cc(OC)c1OC [GSK327238],0%
16,C[C@@H](Oc1cc(-n2cnc3cc(-c4ccnc(NCCS(C)(=O)=O)c4)ccc32)sc1C(N)=O)c1ccccc1Cl [GSK907232],10%
17,CN1CCN(Cc2cccc(-c3ccc4c(Nc5ccc(Oc6ccccc6)cc5)ccnc4c3)c2)CC1 [GW578342],0%
18,Cc1ccc(S(=O)(=O)Nc2ccc(Nc3nccc(Nc4cccc5[nH]ncc45)n3)cc2)cc1 [GSK581271],32%
